# Measurements reported in PubChem BioAssay.
# Values without a mark were called inactive. Where a call stands in place of a potency, no number is given. For some assays here: Potency and affinity values are given separately. Active and inactive are the calls of the source. Unless noted, the rule behind the calls is not given here.
# How the values were obtained:
# [1] = antimalarial activity against Dd2 strain (AID 2302;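 active = growth inhibition above 50% at the single 2 µM test dose, taken to imply half-maximal potency below 2 µM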); details: P. falciparum Dd2 in RBCs, LDH growth readout, 72 h; at 2 µM; active compounds read high
# [2] = HepG2 cytotoxicity, primary screen, cytotoxicity control for P. falciparum antimalarial project, cell-based, ATP luminescence (AID 2303;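 active = inhibition above 50%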); details: HepG2 viability, 24-48 h, at 10 µM, active compounds read high
# [3] = biological target: L-lactate dehydrogenase (Plasmodium falciparum (isolate CDC / Honduras)) (UniProt Q27743); assay: PfLDH activity inhibition – cell lysate, 3D7 strain, counter-screen for P. falciparum growth inhibition project (AID 2304); details: P. falciparum 3D7 crude extract, LDH APAD/NBT absorbance; at 2 µM; active compounds read high
# L-lactate dehydrogenase (Plasmodium falciparum (isolate CDC / Honduras)), sequence (Q27743 whole entry, looked up): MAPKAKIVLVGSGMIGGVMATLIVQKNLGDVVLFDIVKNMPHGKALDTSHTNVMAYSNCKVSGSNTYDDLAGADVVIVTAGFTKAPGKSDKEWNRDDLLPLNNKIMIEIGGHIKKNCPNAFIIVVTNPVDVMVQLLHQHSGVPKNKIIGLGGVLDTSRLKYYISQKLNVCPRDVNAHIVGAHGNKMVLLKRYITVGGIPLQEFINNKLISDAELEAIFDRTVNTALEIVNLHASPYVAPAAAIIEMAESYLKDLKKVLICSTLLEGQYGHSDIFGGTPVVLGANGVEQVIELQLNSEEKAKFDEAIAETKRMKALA
# [4] = inhibition of 3D7 malaria parasite growth – strain 3D7 (AID 2306); details: P. falciparum 3D7 erythrocytic growth, LDH absorbance, 72 h; at 2 µM; active compounds read high
# [5] = biological target: Calcium-dependent protein kinase 1 (Plasmodium falciparum (isolate 3D7)) (UniProt P62344); assay: PfCDPK1 kinase inhibitors, biochemical, TCAMS library (AID 1159585; cut-off not given, nearly all actives have IC50 up to about 0.98 µM;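 note: inhibitors leave more ATP so luminescence rises with inhibition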); details: recombinant PfCDPK1, Kinase-Glo ATP depletion luminescence
# Calcium-dependent protein kinase 1 (Plasmodium falciparum (isolate 3D7)), sequence (P62344 whole entry, looked up): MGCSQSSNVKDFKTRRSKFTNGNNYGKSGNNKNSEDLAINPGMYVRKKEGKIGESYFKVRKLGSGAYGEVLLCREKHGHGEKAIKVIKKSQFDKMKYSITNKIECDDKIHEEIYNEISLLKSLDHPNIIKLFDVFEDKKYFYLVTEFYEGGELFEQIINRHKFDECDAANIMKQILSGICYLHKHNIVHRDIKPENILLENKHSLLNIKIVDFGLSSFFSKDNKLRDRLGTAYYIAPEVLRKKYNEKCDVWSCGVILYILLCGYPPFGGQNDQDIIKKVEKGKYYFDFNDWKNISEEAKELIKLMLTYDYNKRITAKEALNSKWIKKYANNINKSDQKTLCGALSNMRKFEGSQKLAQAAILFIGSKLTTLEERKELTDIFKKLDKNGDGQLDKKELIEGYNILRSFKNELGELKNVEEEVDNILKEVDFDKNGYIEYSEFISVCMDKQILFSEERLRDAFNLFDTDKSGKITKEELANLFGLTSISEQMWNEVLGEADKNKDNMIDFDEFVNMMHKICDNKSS
# [6] = biological target: Plasmodium falciparum protein kinase 6 (PK6, PF3D7_1337100) (UniProt Q8IDW1); assay: PfPK6 kinase inhibitors, biochemical, TCAMS library (AID 1159586); details: recombinant PfPK6, Kinase-Glo ATP depletion luminescence
# Plasmodium falciparum protein kinase 6 (PK6, PF3D7_1337100), sequence (Q8IDW1 1-305): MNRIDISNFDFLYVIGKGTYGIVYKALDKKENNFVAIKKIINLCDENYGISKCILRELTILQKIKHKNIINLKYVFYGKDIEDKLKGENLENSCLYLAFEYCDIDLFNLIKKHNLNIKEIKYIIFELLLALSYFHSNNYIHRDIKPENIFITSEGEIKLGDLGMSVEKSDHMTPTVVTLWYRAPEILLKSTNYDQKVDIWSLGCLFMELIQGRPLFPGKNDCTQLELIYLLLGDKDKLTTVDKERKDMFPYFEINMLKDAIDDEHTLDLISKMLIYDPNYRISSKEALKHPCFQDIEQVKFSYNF
# [7] = biological target: Protein kinase 7 (PK7), Plasmodium falciparum 3D7 (PF3D7_0213400) (UniProt Q7YTF7); assay: inhibition of Plasmodium PK7 catalytic activity – biochemical, TCAMS antimalarial set, Kinase-Glo luminescence (AID 1159587); details: recombinant PfPK7, Kinase-Glo ATP depletion luminescence
# Protein kinase 7 (PK7), Plasmodium falciparum 3D7 (PF3D7_0213400), sequence (Q7YTF7 1-343): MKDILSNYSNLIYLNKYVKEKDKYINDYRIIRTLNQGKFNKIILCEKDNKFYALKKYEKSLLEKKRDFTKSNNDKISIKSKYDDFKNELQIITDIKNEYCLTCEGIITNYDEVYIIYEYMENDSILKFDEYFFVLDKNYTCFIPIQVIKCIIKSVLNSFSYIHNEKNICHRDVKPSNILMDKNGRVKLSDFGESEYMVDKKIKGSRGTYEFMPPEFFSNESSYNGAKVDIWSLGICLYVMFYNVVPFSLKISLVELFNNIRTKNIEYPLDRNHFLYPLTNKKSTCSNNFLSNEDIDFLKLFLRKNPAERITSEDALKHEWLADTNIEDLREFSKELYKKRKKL
# [8] = biological target: Calcium-dependent protein kinase 4 (Plasmodium falciparum (isolate 3D7)) (UniProt Q8IBS5); assay: PfCDPK4 kinase inhibitors, biochemical, TCAMS library (AID 1159588; cut-off not given, nearly all actives have IC50 up to about 0.91 µM); details: recombinant PfCDPK4, Kinase-Glo ATP depletion luminescence
# Calcium-dependent protein kinase 4 (Plasmodium falciparum (isolate 3D7)), sequence (Q8IBS5 whole entry, looked up): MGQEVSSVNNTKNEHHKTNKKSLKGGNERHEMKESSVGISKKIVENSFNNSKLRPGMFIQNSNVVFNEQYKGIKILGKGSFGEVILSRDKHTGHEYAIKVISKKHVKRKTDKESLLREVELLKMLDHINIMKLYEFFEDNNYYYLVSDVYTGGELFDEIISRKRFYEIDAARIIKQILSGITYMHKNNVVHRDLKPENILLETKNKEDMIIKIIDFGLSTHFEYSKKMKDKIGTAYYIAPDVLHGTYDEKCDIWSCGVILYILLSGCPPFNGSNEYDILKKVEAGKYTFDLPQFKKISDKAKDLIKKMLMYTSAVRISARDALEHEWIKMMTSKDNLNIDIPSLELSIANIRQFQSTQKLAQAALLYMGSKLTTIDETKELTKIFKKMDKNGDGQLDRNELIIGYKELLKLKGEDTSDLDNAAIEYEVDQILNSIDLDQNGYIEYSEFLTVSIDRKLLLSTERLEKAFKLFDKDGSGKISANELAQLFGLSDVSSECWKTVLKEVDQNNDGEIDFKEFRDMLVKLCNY
SMILES,growth inhibition [1],inhibition [2],inhibition [3] [%],growth inhibition [4],outcome [5],outcome [6],outcome [7],outcome [8]
CCOC(=O)NC1=NC(C)(C)N(OCc2ccc(Cl)c(Cl)c2)C(N)=N1,90% (active),66% (active),-5,96% (active),inactive,inactive,inactive,inactive
Cc1cnccc1/C=C/c1cccc(OCCN2CCc3ccc(S(C)(=O)=O)cc3CC2)c1,80% (active),9%,-4,93% (active),inactive,inactive,inactive,inactive
Nc1ccc(-c2cnc3[nH]cc(-c4ccc(C(=O)O)cc4)c3c2)cn1,99% (active),48%,1,97% (active),inactive,inactive,inactive,inactive
Cc1cc(C(=O)CN2C(=O)NC(C)(c3cccc4ccccc34)C2=O)c(C)n1Cc1ccco1 (stereo unspecified),23%,-2%,0,90% (active),inactive,inactive,inactive,inactive
Cc1cc(NN=Cc2ccccc2[N+](=O)[O-])c2cc(C(F)(F)F)ccc2n1,39%,-5%,1,97% (active),inactive,inactive,inactive,inactive
Cc1c(CC(=O)N(C)C2CCN(CCCCCNC(=O)/C=C/c3ccc(Cl)c(Cl)c3)CC2)sc2ccc(Cl)cc12,9%,93% (active),3,95% (active),inactive,inactive,inactive,inactive
NC(=O)c1cnc2cc(-c3ccncc3)cc(Nc3ccc(NC(=O)C4CCCCC4)cc3)c2c1,99% (active),58% (active),0,98% (active),inactive,inactive,inactive,inactive
Nc1c2ccccc2nc2ccc(Cl)cc12,100% (active),55% (active),6,101% (active),inactive,inactive,inactive,inactive
CC(CN(C)C)C(=O)Nc1cccc(-c2ccc(-c3nc4ccc(F)cc4[nH]3)cc2)c1 (stereo unspecified),100% (active),11%,-1,101% (active),inactive,inactive,inactive,inactive
COc1ccc(NC(=O)CCNc2cc(C)nc(Nc3ccccc3)n2)cc1,15%,-9%,-2,92% (active),inactive,inactive,inactive,inactive
COc1ccc2nccc(N3CCN(CCNCc4ccc5c(n4)NC(=O)CO5)CC3)c2n1,12%,10%,1,98% (active),inactive,inactive,inactive,inactive
CCc1ccc(C2CCN(CCCCNC(=O)c3ccc(NC(=O)c4ccc(Cl)cc4)cc3)CC2)c(OC(C)=O)c1,100% (active),48%,0,91% (active),inactive,inactive,inactive,inactive
O=C(Cn1c(=O)cnc2ccccc21)Nc1cccc(C(=O)Nc2cccc(C(F)(F)F)c2)c1,66% (active),-12%,3,90% (active),inactive,inactive,inactive,inactive
N#Cc1ccc(Cn2ccc3c4c(N)nc(N)nc4ccc32)cc1,95% (active),64% (active),0,92% (active),inactive,inactive,inactive,inactive
COc1ccc2nccc([C@@H](O)CN3CCC(NCc4ccc5c(c4)N(C)C(=O)CO5)CC3)c2c1,95% (active),-3%,6,101% (active),inactive,inactive,inactive,inactive
Cc1cc2nc(-c3ccc(C(=O)NCc4ccc(C(C)(C)C)cc4)cc3)[nH]c2cc1C,59% (active),3%,-3,101% (active),inactive,inactive,inactive,inactive
N#Cc1cccc(-c2nc(NCc3cccc(C(F)(F)F)c3)nn2-c2cccc(C(F)(F)F)c2)c1,88% (active),12%,3,94% (active),inactive,inactive,inactive,inactive
Cc1ccc(-n2[nH]c(C)c(N=Nc3cccc(-c4cccc(NC(=O)OC(C)(C)C)c4)c3O)c2=O)cc1C,21%,39%,-4,94% (active),inactive,inactive,inactive,inactive
CCCC(C)Nc1nc(C)cc(N[C@@H](Cc2ccccc2)C(=O)NCCOc2ccccc2)n1 (stereo partly specified),68% (active),10%,-1,101% (active),inactive,inactive,inactive,inactive

SMILES,growth inhibition [1],inhibition [2],inhibition [3] [%],growth inhibition [4],outcome [5],outcome [6],outcome [7],outcome [8]
CC(C)n1nc(C(=O)N2CCN(c3ccccc3)CC2)c2ccccc2c1=O,3%,34%,0,96% (active),inactive,inactive,inactive,inactive
O=[N+]([O-])c1ccc(CNCCCCCCNCc2ccc([N+](=O)[O-])c3ccccc23)c2ccccc12,98% (active),88% (active),0,102% (active),inactive,inactive,inactive,inactive
CC(=O)Nc1cccc(CNc2cc(C)nc(Nc3ccc(C)cc3)n2)c1,23%,18%,0,82% (active),inactive,inactive,inactive,inactive
COc1ccc(-c2cncc3ccc(C(=O)NCc4ccncc4)nc23)cc1,98% (active),25%,0,100% (active),inactive,inactive,inactive,inactive
C=CCN1C(=O)c2[nH]nc(-c3cc(C)c(C)cc3O)c2C1c1cccc(Br)c1 (stereo unspecified),82% (active),-14%,-3,90% (active),inactive,inactive,inactive,inactive
NC(N)=NC(=O)Nc1cc(Br)c(Cl)c(Br)c1,83% (active),0%,4,101% (active),inactive,inactive,inactive,inactive
Nc1c(Cl)cc(C(O)CNCCCCCCCCCc2ccccn2)cc1Cl (stereo unspecified),83% (active),9%,2,98% (active),inactive,inactive,inactive,inactive
COc1ccc2nc3cc(Cl)ccc3c(NCCCCN)c2c1,62% (active),52% (active),7,101% (active),inactive,inactive,inactive,inactive
O=C(Nc1cccc(-c2cccc(-c3nc4ccccc4[nH]3)c2)c1)c1ccncc1,38%,27%,-4,99% (active),inactive,inactive,inactive,inactive
COc1ccc2nccc([C@@H](O)CN3CCC(NC(=O)c4cc5c(F)cc(F)cc5[nH]4)CC3)c2c1,98% (active),33%,-1,101% (active),inactive,inactive,inactive,inactive
OC(CNc1ccnc(Nc2cccc(Cl)c2)n1)c1ccccc1C(F)(F)F (stereo unspecified),36%,40%,0,95% (active),inactive,inactive,inactive,inactive
O=C(CN1CCN(S(=O)(=O)C=Cc2ccccc2)CC1)Nc1cc(C(F)(F)F)ccc1Cl,63% (active),23%,5,96% (active),inactive,inactive,inactive,inactive
COc1ccc2ncc(F)c(CCN3CC[C@@H](CNCc4cc5c(cn4)OCS5)C3)c2n1,29%,3%,0,98% (active),inactive,inactive,inactive,inactive
Cc1ccc(Nc2nc(-c3ccccn3)cs2)nc1,97% (active),60% (active),-8,94% (active),inactive,inactive,inactive,inactive
N#Cc1ccc(-c2ccc(C(=O)NCCCCN3CCC(c4cc(Br)c5c(c4OCC(N)=O)CCCC5)CC3)cc2)cc1,89% (active),23%,6,100% (active),inactive,inactive,inactive,inactive
CC1CCN(Cc2ccc(NC(=O)c3cc4ccc5cccnc5c4[nH]3)cc2)CC1,93% (active),10%,-1,101% (active),inactive,inactive,inactive,inactive
COc1ccccc1-c1ccc2nnc(SCC(=O)Nc3ccc4c(c3)OCCO4)n2n1,5%,9%,-7,99% (active),inactive,inactive,inactive,inactive
COc1ccc(CNCc2cccc(-c3ccc(-c4nc5c(C)cccc5[nH]4)cc3)c2)cc1,70% (active),23%,7,101% (active),inactive,inactive,inactive,inactive
